Test results published in PubChem BioAssay AID1159580 (chemical genetic matrix, 2015).
In all, about 5,500 compounds went through this assay and about 2,000 (36%) were called active. About 18% were inconclusive and are not listed. No stated cut-off is given here; in the data, active means normalized growth mostly below about 0.91 (no sharp cut-off); inconclusive means no clear call, values can overlap the other calls; inactive means mostly above about 0.92. Some of the results follow.

Test: chemical genetic growth profiling, strain panel (AID 1159580);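 further: tested at 20 µM; growth read once vehicle control cultures reached saturation at 30 °C; 1 = growth at the plate median or of vehicle wells; lower values mean less growth of the strain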
Conditions: S. cerevisiae deletion strains, growth OD

Measured: normalized growth

O=C(O[C@@H]1Cc2c(O)cc(O)cc2O[C@@H]1c1cc(O)c(O)c(O)c1-c1c([C@H]2Oc3cc(O)cc(O)c3C[C@H]2O)cc(O)c(O)c1O)c1cc(O)c(O)c(O)c1
inactive: locus YAL021C, strain ccr4, active compounds read low 0.962 | locus YAL026C, strain drs2, active compounds read low 0.965 | locus YAL030W, strain snc1, active compounds read low 1.01 | locus YBL061C, strain skt5, active compounds read low 0.997 | locus YBR009C, strain hhf1, active compounds read low 0.979 | locus YBR021W, strain FUR4, active compounds read low 1.03 | locus YBR023C, strain chs3, active compounds read low 0.936 | locus YBR171W, strain sec66, active compounds read low 1.02 | locus YBR279W, strain paf1, active compounds read low 0.978 | locus YCL011C, strain gbp2, active compounds read low 0.988 | locus YCL016C, strain dcc1, active compounds read low 0.988 | locus YCL061C, strain MRC1, active compounds read low 0.993 | locus YCL069W, strain vba3, active compounds read low 1.01 | locus YCR088W, strain abp1, active compounds read low 1.03 | locus YDL005C, strain med2, active compounds read low 1.03 | locus YDL040C, strain nat1, active compounds read low 1 | locus YDL185W, strain tfp1, active compounds read low 0.928 | locus YDR001C, strain nth1, active compounds read low 1.03 | locus YDR137W, strain rgp1, active compounds read low 0.984 | locus YDR195W, strain ref2 1.07 | locus YDR297W, strain sur2, active compounds read low 0.981 | locus YDR334W, strain swr1, active compounds read low 0.985 | locus YDR335W, strain msn5, active compounds read low 0.979 | locus YDR392W, strain spt3, active compounds read low 1.02 | locus YEL003W, strain gim4, active compounds read low 0.968 | locus YEL037C, strain rad23, active compounds read low 1 | locus YEL061C, strain CIN8 (second series), active compounds read low 1.02 | locus YER016W, strain bim1, active compounds read low 1.01 | locus YER110C, active compounds read low 0.992 | locus YER111C, strain swi4, active compounds read low 0.963 | locus YER155C, strain BEM2 (second series), active compounds read low 1.03 | locus YFR010W, strain ubp6, active compounds read low 0.986 | locus YGL078C, strain dbp3, active compounds read low 0.983 | locus YGL167C, strain pmr1, active compounds read low 1 | locus YGL173C, strain kem1, active compounds read low 0.961 | locus YGL227W, strain vid30, active compounds read low 1.04 | locus YGL240W, strain doc1, active compounds read low 1.09 | locus YGL253W, strain hxk2, active compounds read low 1.01 | locus YHR013C, strain ard1, active compounds read low 0.937 | locus YHR142W, strain chs7, active compounds read low 0.969 | locus YIL125W, strain kgd1, active compounds read low 1.02 | locus YJL092W, strain hpr5, active compounds read low 1.03 | locus YJL095W, strain BCK1 (second series), active compounds read low 0.991 | locus YJL115W, strain asf1, active compounds read low 1.03 | locus YJL129C, strain trk1, active compounds read low 1.06 | locus YJL154C, strain vps35, active compounds read low 1.02 | locus YJL164C, strain tpk1, active compounds read low 0.941 | locus YJL166W, strain qcr8, active compounds read low 0.984 | locus YJL168C, strain set2, active compounds read low 0.934
active: locus YAL013W, strain DEP1, active compounds read low 0.0787 | locus YBR229C, strain ROT2, active compounds read low 0.387 | locus YBR231C, strain swc5, active compounds read low 0.873 | locus YCL029C, strain bik1, active compounds read low 0.643 | locus YDL035C, strain GPR1, active compounds read low 0.0755 | locus YDL074C, strain BRE1, active compounds read low 0.204 | locus YDL101C, strain DUN1, active compounds read low 0.113 | locus YDL134C, strain PPH21, active compounds read low 0.09 | locus YDL192W, strain arf1, active compounds read low 0.553 | locus YDR069C, strain doa4, active compounds read low 0.893 | locus YDR101C, strain arx1, active compounds read low 0.772 | locus YDR159W, strain sac3, active compounds read low 1.14 [resistant] | locus YDR162C, strain NBP2, active compounds read low 0.0726 | locus YDR318W, strain mcm21, active compounds read low 0.61 | locus YDR388W, active compounds read low 0.737 | locus YDR502C, strain sam2, active compounds read low 0.362 | locus YER015W, strain faa2, active compounds read low 0.892 | locus YER155C, strain BEM2, active compounds read low 0.523 | locus YER167W, strain BCK2, active compounds read low 0.295 | locus YGL086W, strain mad1, active compounds read low 0.308 | locus YGL248W, strain PDE1, active compounds read low 0.146 | locus YGR078C, strain PAC10, active compounds read low 0.414 | locus YGR135W, strain pre9, active compounds read low 0.429 | locus YGR229C, strain SMI1, active compounds read low 0.0837 | locus YGR252W, strain gcn5, active compounds read low 0.516 | locus YHR027C, strain rpn1, active compounds read low 0.911 | locus YHR030C, strain SLT2, active compounds read low 0.219 | locus YHR079C, strain IRE1 (second series), active compounds read low 0.626 | locus YHR094C, strain hxt1, active compounds read low 0.888 | locus YHR129C, strain ARP1, active compounds read low 0.205 | locus YHR200W, strain rpn10, active compounds read low 0.569 | locus YIL066C, strain RNR3, active compounds read low 0.0703 | locus YIL073C, strain SPO22, active compounds read low 0.15 | locus YIR030C, strain dcg1, active compounds read low 0.863 | locus YJL095W, strain BCK1, active compounds read low 0.107 | locus YJL134W, strain LCB3, active compounds read low 0.432
